The source of these data is ChEMBL document CHEMBL3988442, “University of Dundee, Small-Polar-MMV Screening Library” (2021).

This test has as its target Shiga toxin 2 (Escherichia coli O157:H7) (UniProt P09385+P09386). The test can be described thus: E. coli 0.157:H7 Shiga Toxin SOP - stx2 screening assay. In kind it is functional. The arrangement: scale not given: direction of the effect not stated beside the values. The conditions noted are these: 30 µM.
`CC(O)CN1CCN(C(=O)c2cccc(CC#N)c2)CC1` (stereo not given): the Percent Effect is -54.8%.

For `O=c1oc(-c2ccc(F)cc2)nn1CN1CCN(C2CCCC2)CC1`, the Percent Effect is -2.79%.

On to `Cc1ccc(C2CCCCCN2Cc2cn(C)nc2C)cc1` (stereo not given), for which the Percent Effect was -29%.

As for `Cc1ccc(OCC(=O)NS(=O)(=O)c2c(C)noc2C)cc1C`, the Percent Effect is -54.6%.

`CC(C)c1nccn1C1CCCN(C(=O)c2cnc[nH]2)C1` (stereo not given): the Percent Effect is -3.33%.

Regarding `Cc1noc(Cl)c1CCC(=O)N1CCCCC1Cn1cccn1` (stereo not given), the Percent Effect was -6.37%.

On to `O=C1CCSCC(C(=O)N2CCOCC2)N1` (stereo not given), for which the Percent Effect amounted to 3.97%.

Regarding `CCN1CCCC1CN(CCN(C)C)S(=O)(=O)c1ccc(C#N)cc1` (stereo not given), the Percent Effect was -8.05%.

Turning to `O=C(CCOc1ccc(Cl)cc1)N1CCN(c2cnccn2)CC1`, the Percent Effect is -12.7%.

Regarding `CCC(C)NC(=O)Cc1c(C)nc2c(c1C)c(=O)[nH]n2C` (stereo not given), the Percent Effect was -28.6%.

As for `CC(C)Cc1cc(NC(=O)c2ccc(=O)[nH]n2)n(C)n1`, the Percent Effect is -34.7%.

On to `NS(=O)(=O)c1ccc(NC(=O)CSc2ccc3c(c2)CCC3)cc1`, for which the Percent Effect was -78.8%.

For the molecule `CC(C)c1nccn1-c1cccc(C2CCN(C)CC2)n1`, the Percent Effect is -33.7%.

As for `Cc1ccsc1[C@@H]1CCN(C(=O)CCC(=O)N2CCCCCC2)C[C@H]1O`, the Percent Effect is -23.3%.

As to `CCCOc1ccc(CNC2CCCc3c2cnn3CC)cc1OC` (stereo not given), the Percent Effect was -22.9%.

For the molecule `CCc1ncc2c(n1)CN(C(=O)COC)C2`, the Percent Effect was -5.79%.

Consider `CS(=O)(=O)NCc1cc2n(n1)CCCN(Cc1cccc(C#N)c1)C2`, for which the Percent Effect came to 18.6%.

For `O[C@H]1[C@H](n2cc(-c3ccccc3)nn2)c2ccccc2C12CCNCC2`, the Percent Effect is -10.9%.

`Cc1cc(C)n(C2CCCN(C(=O)c3cccc4[nH]ncc34)C2)n1` (stereo not given): the Percent Effect was -6.75%.

For the molecule `O=C(NCc1ccco1)[C@H]1C[C@@H]2CCN(c3ccncn3)C[C@@H]2O1`, the Percent Effect was -6.97%.

As to `O=C([C@H]1C[C@H]2OCC[C@H]2N(C(=O)C2CCOCC2)C1)N1CCCCO1`, the Percent Effect is -26.6%.

As for `CC(C)C(C)NC(=O)Nc1ccccc1CN1CCOCC1` (stereo not given), the Percent Effect was 9.92%.

In the case of `Cc1cccc(OCCC(=O)N(C)CCC#N)c1C`, the Percent Effect came to 8.57%.

Turning to `CCc1nc(C)c(C(=O)NCCNc2ncccn2)s1`, the Percent Effect is 30.3%.

Take `Cc1nc(C)n(CC2CCCN2CCCc2ccccc2)n1` (stereo not given): the Percent Effect was -14.3%.

Take `COc1ccc(C)cc1CN1CCCC1c1noc(C2CC2)n1` (stereo not given): the Percent Effect was -3.88%.

As for `OCC1CCCN1c1cc(NCCNc2ccccn2)ncn1` (stereo not given), the Percent Effect is -85.7%.

As to `CCc1cc(C(=O)N2CCCC2c2nc(C)c(F)c(O)n2)on1` (stereo not given), the Percent Effect was -57%.

In the case of `CN1CCOC(CNC(=O)Cc2ccccc2F)C1` (stereo not given), the Percent Effect was -8.98%.

On to `CCOc1ccccc1-c1noc(CN2CCCC(O)C2)n1` (stereo not given), for which the Percent Effect was 2.11%.

With `O=C(c1ccc[nH]1)N1CCn2cc(Cn3cncn3)nc2C1`, the Percent Effect was -6.64%.

Take `O=C(CSc1ccccc1Cl)NS(=O)(=O)c1ccc2c(c1)OCCO2`: the Percent Effect was -0.0514%.

In the case of `Cc1ccc(NC(C)C(=O)NCc2cccs2)cc1C` (stereo not given), the Percent Effect was -30.8%.

For the molecule `C[C@]1(O)CCN(Cc2cncs2)C[C@@H]1Oc1cccc(F)c1`, the Percent Effect worked out at 35.4%.

For `CCn1ccnc1CN1CCCN(C(=O)Cn2nc(C)cc2C)CC1`, the Percent Effect came out at 8.68%.

With `CCc1ccc(C(=O)N2CCCC(n3cncn3)C2)o1` (stereo not given), the Percent Effect was -18.7%.

Take `COc1ccc(CN2CCCCC2CNC(=O)OC(C)(C)C)cc1F` (stereo not given): the Percent Effect came out at 6.58%.

For `CC(O)CN1CCN(C(=O)c2ccn(-c3cccc(Cl)c3)n2)CC1` (stereo not given), the Percent Effect was 7.58%.

As for `N#CCSCCCN1CCCN(C(=O)c2ccccc2)CC1`, the Percent Effect is -31.2%.

Turning to `CC(CN1CCOCC1)NC(=O)NCc1ccc(Cl)s1` (stereo not given), the Percent Effect is -2.94%.
